# An excerpt weighted towards active compounds, which were near 0.54% of everything screened.
# EPAC2 antagonist: blocks human EPAC2 exchange factor; EPAC2 GEF exchange of Rap1B-BODIPY-GDP, fluorescence; 360,000 tested, 0.18% active; AID 720708; Potency, µM (top dose mostly 114 µM), hits mostly inhibitors; also: nearly all actives have a fitted effect of over 45% in size
# EPAC1 ag: EPAC1 (human) agonism. EPAC1 agonist qHTS, biochemical assay; response scale: 100% = response to 6.5 mM cAMP. 360,000 tested, 0.073% active. Potency, µM (top dose mostly 154 µM), usual class: activators; also: nearly all actives have a fitted effect of over 60% in size
#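 EPAC1 100 nM, Rap1B–BODIPY-GDP 250 nM, unlabeled GDP 50 uM; compound titration; 5 min RT; kinetic read ex480/em540 at 5-min intervals ×30 min; data normalized to 6.5 mM cAMP agonist control.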
# EPAC2 ag: activates human EPAC2 exchange factor; Q8WZA2; EPAC2 activation, biochemical qHTS; response scale: 100% = 6.5 mM cAMP response; AID 720711; Potency, µM (top dose mostly 154 µM), most hits filed as activators; 360,000 tested, 0.079% active; also: nearly all actives have a fitted effect of over 50% in size
#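 Nucleotide exchange monitored as fluorescence drop when BODIPY-GDP leaves Rap1B. Reaction: 100 nM EPAC2, 250 nM RAP1B-BODIPY-GDP, 50 uM GDP, room temperature, kinetic read over 30 min. Activity expressed relative to 6.5 mM cAMP.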
# TDP1 block: inhibitors of human tyrosyl-DNA phosphodiesterase TDP1. Potency, µM (highest dose often 130 µM), hits mostly inhibitors. 350,000 tested, 0.28% active. recombinant TDP1, AlphaScreen DNA substrate cleavage. Q9NUW8; also: nearly all actives have a fitted effect of over 40% in size
# Target sequence (Q9NUW8 whole entry, looked up): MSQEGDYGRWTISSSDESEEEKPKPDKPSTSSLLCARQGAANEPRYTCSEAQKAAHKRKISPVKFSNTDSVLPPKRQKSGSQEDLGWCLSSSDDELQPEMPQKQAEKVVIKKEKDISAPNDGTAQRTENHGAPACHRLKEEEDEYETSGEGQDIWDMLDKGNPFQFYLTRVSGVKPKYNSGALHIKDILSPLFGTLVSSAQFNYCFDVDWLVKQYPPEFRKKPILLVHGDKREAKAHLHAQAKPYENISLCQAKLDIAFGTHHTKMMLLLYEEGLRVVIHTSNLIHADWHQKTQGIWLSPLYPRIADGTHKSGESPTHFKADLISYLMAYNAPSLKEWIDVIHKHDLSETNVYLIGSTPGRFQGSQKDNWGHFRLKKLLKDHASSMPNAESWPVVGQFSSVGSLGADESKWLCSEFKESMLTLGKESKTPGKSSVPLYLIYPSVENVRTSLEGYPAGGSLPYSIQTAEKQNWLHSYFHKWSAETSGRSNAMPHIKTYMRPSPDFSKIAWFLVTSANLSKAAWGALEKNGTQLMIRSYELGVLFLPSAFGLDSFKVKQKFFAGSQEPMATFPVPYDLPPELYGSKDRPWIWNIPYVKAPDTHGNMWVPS
#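 Signal: AlphaScreen proximity between streptavidin donor and anti-FITC acceptor beads on intact substrate. Reaction: Tdp1 1 nM, substrate 15 nM final, 5 min RT after 15 min compound preincubation.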
# ERG-DNA inh: blocks human ERG Ets domain binding to DNA; fluorescence polarization, His-ERG Ets domain / labelled DNA; Potency, µM (titrated, usually from 76.9 µM), usual class: inhibitors; 370,000 tested, 0.028% active; AID 624246; active = well fitted inhibition curve with a large enough effect in the polarisation, with a control signal flat; inconclusive = small, poorly fitted or top-dose-only effect, or effect the other way, or a change in a side signal; inactive = no such curve, though single readings can be large or run the other way; the % refers to the polarisation;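 also: polarization taken with two DNA probes labelled with fluorescein and Texas red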
#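 His-tagged ERG Ets domain (1 uM in the protein solution; 300mM KCl, 50mM Tris-HCl, 1mM EDTA, 1mM DTT, pH 7.5) received compound, then a probe mix of 5 nM fluorescein-DNA and 100nM Texas-615-DNA. Fluorescence polarization was read for both dyes.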
# EPAC1 antagonist: EPAC1 (human) antagonism; EPAC1 GEF assay, Rap1b-BODIPY-GDP exchange fluorescence; 360,000 tested, 0.14% active; O95398; Potency, µM (titrated, usually from 115 µM), actives largely listed as inhibitors; also: nearly all actives have a fitted effect of over 50% in size
# Numbers stand for hits; i = inactive; ? = inconclusive; nt = no result given; ! = a repeat was not active; [ ] = remark or other dose. Unless noted, calls follow the shape of the dose curve; as a rule, active = well fitted curve in the direction sought with a large enough effect; inconclusive = small, poorly fitted or top-dose-only effect, or another doubt; inactive = no such curve, though single readings can be large; an effect the other way counts as inactive or inconclusive.
SMILES,EPAC2 antagonist,EPAC1 ag,EPAC2 ag,TDP1 block,ERG-DNA inh,EPAC1 antagonist
Cc1ccc(CN2C(=O)N/C(=C\c3ccc(-c4ccc(C(=O)O)cc4C)o3)C2=O)cc1,i,i,i,8.9µM,i,i
Cc1cccc(OCCc2c(C)[nH]c(=S)[nH]c2=O)c1,i,i,i,i,28µM,i
COc1ccc(NC(=O)CN(C)C(=O)c2cc3c(s2)CCCCC3)cc1,i,i,i,i,i,i
O=C(CCN1C(=O)/C(=C/c2cccs2)SC1=S)Nc1ccc(C(=O)O)c(O)c1,i,i,i,i,i,79.4µM
O=C(O)c1ccccc1C(=O)Nc1ccc(Oc2ccccc2)cc1,i,i,i,i,i,i
Cc1cc(O)ccc1N=Cc1c(C(F)(F)F)[nH][nH]c1=O,i,i,i,i,6.3µM,i
CCOC(=O)c1ccccc1NC(=O)COC(=O)CC1CCCCC1,i,i,i,50µM,i,i
COc1cc(/C=C/C(=O)c2ccc(O)cc2)ccc1OCC#N,i,i,i,i,i,?
O=C(CSc1nccc(=O)[nH]1)NCc1ccco1,i,i,i,14.1µM,i,i
O=C(O)CSC1=NS(=O)(=O)c2ccccc21,nt,nt,nt,i,nt,nt
CC(=O)Nc1ccc(OCc2cccc(C3Nc4ccccc4C(=O)N3Cc3ccco3)c2)cc1 (configuration not stated),nt,nt,nt,i,nt,nt
COc1ccc(S(=O)(=O)N2CCN(c3nc(-c4cccs4)nc4ccccc34)CC2)cc1OC,nt,nt,nt,i,nt,nt
CCN(CC)C(=O)CC(c1ccc(OC)cc1)c1c(OC)cc(OC)c2c(-c3ccccc3)cc(=O)oc12 (configuration not stated),nt,nt,nt,18µM,nt,nt
Cc1cc2c(s1)c1cnn(Cc3cccc(Cl)c3)c(=O)c1n2C,nt,nt,nt,i,nt,nt
CCOc1[nH]c(/N=C/c2ccc(OC)cc2)c(C#N)c1C#N,nt,nt,nt,i,nt,nt
O=C(CSc1nc2ccccc2o1)N/N=C/c1ccccc1,i,i,i,i,i,i
C=C1CCC[C@]2(C)C[C@H]3OC(=O)[C@H](CNCCc4ccccc4OC)C3CC12 (some centres not stated),nt,nt,nt,i,nt,nt
COc1cc(N=C2C(=O)N3c4c(cccc42)C(C)=CC3(C)C)cc(OC)c1,i,i,i,i,i,i
c1ccc(CNc2ncnc3c2ncn3Cc2ccccc2)cc1,nt,nt,nt,i,nt,nt
N=C1/C(=C/c2coc3ccccc3c2=O)C(=O)N=C2SC(c3ccco3)=NN12,i,89µM,100µM,nt,i,i
O=S(=O)(Nc1cc(Sc2ncn[nH]2)c(O)c2ccccc12)c1ccccc1,?,i,i,i,i,?
O=C(CSc1nc2ccccc2o1)NCc1ccc2c(c1)OCO2,22.4µM,i,i,i,i,i
O=S(=O)(c1ccccc1)N1N=C(c2cccs2)CC1c1ccc(F)cc1 (configuration not stated),i,i,i,i,i,i
O=[N+]([O-])c1cc(-c2ccccc2)cc([N+](=O)[O-])c1O,56µM,i,i,nt,i,?
COc1ccc(NC(=O)CSc2nc3sc4c(c3c(=O)n2-c2ccc(OC)cc2)CCN(C)C4)cc1,71µM,i,?,i,i,i
SMILES,EPAC2 antagonist,EPAC1 ag,EPAC2 ag,TDP1 block,ERG-DNA inh,EPAC1 antagonist
CC(=O)Nc1ccc(S(=O)(=O)N2CCN(S(=O)(=O)c3c(F)cccc3F)CC2)cc1,nt,nt,nt,i,nt,nt
O=C(N/N=C/c1ccccc1Cl)c1[nH]c2ccc(Br)cc2c1-c1ccccc1,i,112µM,i,i,?,i
O=C1c2ccccc2-c2onc3ccc(NCCCn4ccnc4)c1c23,i,100µM,i,i,nt,i
O=C(NCc1nnc(-c2nc3ccccc3[nH]2)o1)C1CCCCC1,nt,nt,nt,i,nt,nt
CCCn1c(SCC(=O)NC(=O)NCc2ccccc2)n[nH]c1=O,i,i,i,i,i,i
COc1ccc2noc3c2c1C(=O)c1ccccc1-3,i,100µM,?,nt,i,i
O=C(/C=C/c1ccco1)OCC(=O)N1CCCCC1,i,i,i,7.1µM,i,i
O=C(O)c1cccc(-n2cccc2/C=C2/NC(=O)N(c3ccc(Cl)cc3)C2=O)c1,i,i,i,0.04µM,i,?
COc1cc(/C=C(\C#N)C(=O)Nc2cccc(C(=O)O)c2)ccc1OCc1ccc(C)cc1,i,i,i,i,i,i
N#CN1CCC(NC(=O)c2ccc(C(F)(F)F)cc2)CC1,nt,nt,nt,i,nt,nt
O=C1CN(S(=O)(=O)c2c(F)cccc2F)CCN1S(=O)(=O)c1ccc2c(c1)OCCO2,nt,nt,nt,i,nt,nt
Cc1ccccc1NC1=C/C(=N\S(=O)(=O)c2ccc(C(=O)O)cc2)c2ccccc2C1=O,50µM,i,i,i[0.0935 µM],i,40µM
CC1=NN(c2ccc(C)cc2)C(=O)/C1=C/c1ccc(-c2cc([N+](=O)[O-])ccc2O)o1,i,i,i,nt,i,?
N=C1/C(=C/c2ccc(-c3cccc(C(=O)O)c3)o2)C(=O)N=C2SC(CC(=O)N3CCOCC3)=NN12,i,i,i,8.91µM,i,i
COc1cc2c(cc1OC)-c1cc(NC3CCCCC3)nc(=O)n1CC2,i,i,6.3µM,i,i,i
Nc1nonc1-c1nc2ccccc2n1CC(=O)N/N=C/c1ccc(-c2cccc(C(=O)O)c2)o1,i,i,i,14µM,i,i
Cc1ccc(S(=O)(=O)Nc2cc(C(=O)O)ccc2N2CCCCC2)cc1,i,i,i,i,i,i
O=C(O)c1ccc(COc2ccccc2/C=C2\NC(=O)N(Cc3ccc(F)cc3)C2=O)cc1,i,i,i,i,i,?
CCCN1CNc2c(c(=O)[nH]c(=S)n2CCc2ccc(OC)cc2OC)C1,nt,nt,nt,i,nt,nt
Cc1nnc(N2CCC(C(=O)NCc3cccc(Cl)c3)CC2)c2nn(-c3ccccc3)c(C)c12,nt,nt,nt,i,i,nt
CC1(Cc2ccccc2OC(F)(F)F)C(=O)Nc2ccc(OC(F)(F)F)cc21 (configuration not stated),?,i,i,nt,nt,?
CCOc1cc(/C=N/Nc2cc(C)nc(-n3nc(C)cc3C)n2)ccc1O,i,i,i,79µM,i,i
CCOc1cc(/C=C(\C#N)C(=O)Nc2cccc(C(=O)O)c2)ccc1OCc1ccc(Br)cc1,?,i,?,14.1µM,i,i
O=C1CC(Cc2ccccc2)C(=O)N1CCc1ccc2c(c1)OCO2 (configuration not stated),11µM,i,i,i,i,i
Cc1ccc2oc(=O)c(/C=C(\O)C(C)(C)C)nc2c1,i,i,i,i,i,i
COc1ccccc1NS(=O)(=O)c1cccc(-n2c(O)c(C=Nc3ccccc3C(=O)O)c3ccccc3c2=O)c1,?,i,i,i,i,56.2µM
COc1ccccc1NS(=O)(=O)c1ccc2ccccc2c1,13µM,i,i,nt,i,i
O=C(COC(=O)C1CC1)Nc1ccccc1Sc1ccccc1,56.2µM,i,i,i,i,i
COc1ccc(N2C(=O)c3ccccc3NC2c2ccc(OC)c(CSc3ccccn3)c2)cc1 (configuration not stated),i,i,i,i,i,i

# High-throughput results as filed in PubChem.
